Data taken from PubChem BioAssay.
Activity calls are given as the source filed them. Unless noted, the rule behind the calls is not given here.

How the values were obtained:
[1] = liver-stage malaria parasite load reduction – cell-based, known kinase inhibitor set, luminescence, hepatoma host viability (AID 624392); details: Plasmodium liver stage in hepatoma cells, luciferase luminescence, concentration not given here; liver cell % of control: measured here: host liver cell viability; parasite % of control: stronger effect = lower value;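 note: infected cells incubated roughly two days before readout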
[2] = altered dexamethasone sensitivity, NF-kB reporter, cell-based, luciferase, IL-1B stimulus (AID 624486); details: IL-1B + dexamethasone, luminescence; percent of negative control (+Dex): actives lie on both sides, concentration not given here; z-score: measured here: IL-1B alone, no Dex;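 for percent of negative control (+Dex): 100% = mean signal of vehicle control wells on the plate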
[3] = C. elegans survival during P. aeruginosa infection – whole organism (AID 651566);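 note: tested at 14 µM; sign flipped so higher z means a lower ratio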; details: C. elegans killed by P. aeruginosa, survival ratio
[4] = pro-inflammatory signaling induction in mouse macrophages – cell-based, murine, luminescence (AID 652131); details: murine macrophage pro-inflammatory reporter, stronger effect = higher value
[5] = biological target: Cellular tumor antigen p53 (Homo sapiens) (UniProt P04637); assay: GFP-p53 level modulators in HPV16+ cells – imaging, known kinase inhibitor set, EGFP/DsRed ratio (AID 1053116); details: GFP-p53 stability, stronger effect = higher value; EGFP object count: measured here: GFP-p53 positive objects count;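 note: cells exposed to compounds for 24 h at 37 °C before reading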
Sequence of Cellular tumor antigen p53 (Homo sapiens) (P04637 whole entry, looked up): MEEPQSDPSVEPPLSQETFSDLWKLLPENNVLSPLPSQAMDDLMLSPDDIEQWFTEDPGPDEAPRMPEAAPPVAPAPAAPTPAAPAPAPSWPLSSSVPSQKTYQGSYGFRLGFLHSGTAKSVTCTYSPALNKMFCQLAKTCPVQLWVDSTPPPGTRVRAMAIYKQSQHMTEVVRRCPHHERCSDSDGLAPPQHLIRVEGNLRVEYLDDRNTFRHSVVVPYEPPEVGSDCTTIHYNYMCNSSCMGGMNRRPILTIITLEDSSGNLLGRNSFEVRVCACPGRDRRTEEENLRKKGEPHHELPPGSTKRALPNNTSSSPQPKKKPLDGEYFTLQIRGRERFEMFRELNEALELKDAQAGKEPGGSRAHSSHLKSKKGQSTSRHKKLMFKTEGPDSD

[6] = inducers of IRF3 signaling, differentiated THP-1 – cell-based, PMA-stimulated THP-1, luminescence (AID 1053176); details: PMA-differentiated THP-1, IRF3 reporter luminescence; stronger effect = higher value
[7] = MELAS cybrid and Rieske KO viability enhancers – cell-based, MELAS cybrids, Rieske KO mouse fibroblasts, CellTiter-Glo, primary screen (AID 1508586;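 active = mean z-score across replicates of 1.96 or higher in either the MELAS or the Rieske mutant cell line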;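 note: z relative to plate mean and SD of compound and empty wells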); details: low glucose
[8] = MELAS cybrid survival, CellTiter-Glo 48 h, stronger effect = higher value
[9] = Rieske KO mouse fibroblast survival, CellTiter-Glo 72 h

SMILES | liver cell % of control [1] | parasite % of control [1] | percent of negative control (+Dex) [2] | z-score [2] | z-score [3] | z-score [4] | EGFP object count [5] | EGFP/DsRed ratio [5] | fraction signal [6] | z-score [7, 8] | z-score [7, 9]
Nc1nc(-c2ccc3c(c2)/C(=C\c2cc(Br)c(O)c(Br)c2)C(=O)N3)cs1 | 70.8% | 79.2% (inactive) | 86.5% (inactive) | -0.23 | 0.35 (inactive) | 2.85 (inactive) | 5.5 | 0.264 (inactive) | -0.002 (inactive) | -0.944 (inactive) | -0.14
NC(=O)c1sc(-n2cnc3cc(C(F)(F)F)ccc32)cc1OCc1ccccc1Br | 109% | 113% (inactive) | 94.5% (inactive) | 0.595 | 0.64 (inactive) | -0.704 (inactive) | 10.5 | 0.407 (inactive) | -0.0005 (inactive) | 0.066 (inactive) | -0.5
Fc1ccc(-c2ncn(CCCN3CCOCC3)c2-c2ccncc2)cc1 | 110% | 145% (inactive) | 98.5% (inactive) | 1.32 | 0.18 (inactive) | -0.092 (inactive) | 4 | 0.0405 (inactive) | -0.0075 (inactive) | -1.02 (inactive) | 0.219
Oc1[nH]c2ccccc2c1C=Nc1ccc(-n2cncn2)cc1 | 80.6% | 240% (inactive) | 142% (active) | 4.13 | -0.065 (inactive) | 3.17 (inactive) | 8.5 | 0.377 (inactive) | -0.0045 (inactive) | 0.931 (inactive) | -0.448
CN(C)C(=O)O[C@H]1CN[C@H](C#Cc2cc3ncnc(Nc4ccc(OCc5cccc(F)c5)c(Cl)c4)c3s2)C1 | 97.6% | 127% (inactive) | 92% (inactive) | -0.215 | 0.225 (inactive) | -0.738 (inactive) | 2 | 0.131 (inactive) | 0.001 (inactive) | -0.153 (inactive) | -0.193
Nc1nccc(-c2c(-c3ccc(F)cc3)ncn2CCCN2CCOCC2)n1 | 120% | 130% (inactive) | 116% (inactive) | 2.06 | -0.635 (inactive) | 1.67 (inactive) | 3.5 | 0.019 (inactive) | -0.0025 (inactive) | -0.929 (inactive) | -0.324
CCCNc1cccc(-n2ncc3c(N/N=C/c4ccncc4)ncnc32)c1 | 95.8% | 39.7% (inactive) | 90% (inactive) | -0.38 | 0.37 (inactive) | -1.11 (inactive) | 8.5 | 0.328 (inactive) | -0.005 (inactive) | 1.12 (inactive) | -0.108
CCc1cccc(NC(=O)Nc2ccc(Oc3ccc4nc(NC(=O)OC)[nH]c4c3)cc2)c1 | 93.1% | 128% (inactive) | 106% (inactive) | 0.55 | -0.175 (inactive) | 0.13 (inactive) | 106 | 1.83 (active) | -0.002 (inactive) | -0.411 (inactive) | -0.621
COc1cc2ncnc(Nc3ccc4c(cnn4Cc4ccccc4)c3)c2cc1OC | 114% | 129% (inactive) | 71.5% (inactive) | -2.37 | -0.95 (inactive) | 3.16 (inactive) | 4 | 0.17 (inactive) | 0.032 (inactive) | 0.162 (inactive) | -0.293
CS(=O)(=O)CCNCc1nc(-c2ccc3ncnc(Nc4ccc(OCc5cccc(C(F)(F)F)c5)cc4)c3c2)cs1 | 96.4% | 93.1% (inactive) | 91.5% (inactive) | -0.43 | -0.1 (inactive) | 0.202 (inactive) | 4.5 | 0.116 (inactive) | -0.002 (inactive) | 0.123 (inactive) | -0.291
OCc1ccc(-c2nc(-c3ccc4c(c3)OCO4)c(-c3ccccn3)[nH]2)cc1 | 108% | 115% (inactive) | 106% (inactive) | -0.455 | -0.12 (inactive) | 1.4 (inactive) | 3.5 | 0.0782 (inactive) | 0.0015 (inactive) | -0.819 (inactive) | -0.0179
CC1=C(C(=O)Nc2ccc3[nH]ncc3c2)C(c2ccc(F)cc2)N=C(c2ccc(C(F)(F)F)nc2)N1 (centres undefined) | 102% | 138% (inactive) | 86% (inactive) | -1.21 | 0.02 (inactive) | 0.13 (inactive) | 2 | 0.0614 (inactive) | -0.004 (inactive) | -0.75 (inactive) | -0.3
CN(c1ccc(NC(=O)NCCN2CCOCC2)cc1)c1ccnc(Nc2ccc(CS(C)(=O)=O)cc2)n1 | 99.9% | 114% (inactive) | 94% (inactive) | -0.155 | 0.89 (inactive) | 2.96 (inactive) | 3 | 0.184 (inactive) | -0.0035 (inactive) | -0.011 (inactive) | -0.139
CS(=O)(=O)CCNCc1ccc(-c2ccc3ncnc(Nc4ccc(OCc5cccc(F)c5)c(C(F)(F)F)c4)c3c2)o1 | 105% | 99.7% (inactive) | 106% (inactive) | 1.84 | 0.48 (inactive) | -0.873 (inactive) | 1 | 0.00783 (inactive) | -0.0125 (inactive) | -0.506 (inactive) | -0.463
